# Laboratory results reported in PubChem BioAssay AID868 (SRMLSC, 2007).
# Out of some 190,000 compounds screened, about 3,500 (1.8%) were called active. The list comes from a sample in which actives are over-represented; it also holds similar structures and randomly drawn compounds. Unmarked numbers belong to inactive results.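 The calls were made as follows: active = inhibition above a set limit, 3 SD over mean compound inhibition (cut at about 8.4% in these data); inactive = the rest.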
# Experiment: inhibitors of the yeast RAM network, primary screen, dse1pr::URA3 reporter, 5-FOA selection (AID 868);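 also: 0% = DMSO-only wells with no growth and 100% = 10 µM 1-NA-PP1 full growth; inhibition rescues growth on 5-FOA so higher OD means more RAM inhibition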
# Conditions: S. cerevisiae dse1pr::URA3 reporter, 5-FOA growth OD615, 2 d; at 50 µM; hits give high values; analog-sensitive cbk1-as2 kinase mutant strain
row,Compound,inhibition
1,Cc1cccc(C(=O)N2CCC(c3nc4ccccc4s3)CC2)c1,0.14%
2,COc1ccc(/C=C/C(=O)Nc2ccc3c(c2)OCCO3)cc1OC,1.12%
3,Cc1ccc(C(=O)NCCNC(=O)c2ccccc2)cc1,0.24%
4,Cc1[nH][nH]c(=O)c1N=Nc1ccccc1,2.99%
5,COC(=O)[C@@H](NC(=O)Nc1cc(Cl)ccc1C)C(C)C,1.68%
6,Cc1ccc(S(=O)(=O)N2CCOCC2)cc1C(=O)OC1CCCCC1=O (stereo unspecified),0.38%
7,COc1ccc(C2CC(c3cccs3)=NN2C(=O)CSc2nnc(N)s2)cc1OC (stereo unspecified),1.88%
8,COc1ccc(C(=O)COC(=O)c2ccc3ccccc3n2)cc1,-0.53%
9,C#CCOCCOCCOCCNc1nc(N2CCN(C(=O)[C@H](C(C)C)n3cc(CCO)nn3)CC2)nc(N2CCN(C(=O)[C@H](C(C)C)n3cc(CCO)nn3)CC2)n1,1.36%
10,COc1ccccc1CNC(=O)CCn1c(=O)sc2ccccc21,8.77% (active)
11,Nc1cc(C(F)(F)F)ccc1N1CCOCC1,2.42%
12,CC(C)Oc1ccc(CCc2n[nH]c(=S)n2Cc2ccccc2)cc1,6.59%
13,O=C(O)C1CC=C(Cl)CC1C(=O)NCc1ccccc1 (stereo unspecified),1.08%
14,Cc1ccn(CC(=O)N2N=C(C(F)F)CC2(O)C(F)F)n1 (stereo unspecified),0.78%
15,COC(=O)c1ccc(NCC(=O)c2ccccc2)cc1,0.14%
16,Cc1cccc(NC(=S)N2CCCC(c3nc4ccccc4[nH]3)C2)c1 (stereo unspecified),1.53%
17,Cc1ccc(NC2=C(Cl)C(=O)OC2OC(=O)c2ccccc2C)cc1 (stereo unspecified),12.9% (active)
18,Cn1c(=O)c(Sc2ccc(Cl)cc2)c(O)c2ccccc21,1.1%
19,Cc1onc(C(=O)NN)c1C(=O)N1CCN(C(c2ccccc2)c2ccccc2)CC1,0.14%
20,C=C(C)c1cccc(C(C)(C)NC(=O)NCCN(CC)CC)c1,1.45%
21,O=C(COC(=O)/C=C/c1cn(-c2ccccc2)nc1-c1cccnc1)Nc1ccc(Cl)cc1Cl,2.97%
22,CCOC(=O)C(NC(C)=O)C(=O)Nc1ccc(OC)cc1 (stereo unspecified),1.23%
23,Cc1cc(/C=C2/SC(=O)N(CC(=O)OC(C)C)C2=O)c(C)n1C,4.99%
24,Cc1ccccc1OC/C(O)=C(\C#N)c1nc2ccccc2[nH]1,10.3% (active)

row,Compound,inhibition
1,O=C(COc1ccccc1)Nc1ccc(N2CCN(C(=O)c3cccs3)CC2)cc1,6.82%
2,Cc1cc(C)n2nc(C(=O)N(C)C(c3ccccc3)c3ccccc3)nc2n1,2.14%
3,O=C(CSc1ccc(-c2ccccc2)nn1)NCC1CCCO1 (stereo unspecified),2.21%
4,CN(C)S(=O)(=O)c1cccc(NC(=O)COC(=O)C2(c3ccccc3F)CCCC2)c1,15.4% (active)
5,CN(C)CCSc1nc(N)c2c3c(sc2n1)COC(C)(C)C3,0.35%
6,Cc1ccc(S(=O)(=O)c2c(N)n(C)c3nc4ccccc4nc23)cc1,12.3% (active)
7,Fc1ccc(-n2c(Cc3ccccc3)nnc2SCc2nc(-c3ccc(Cl)cc3)no2)cc1,14.2% (active)
8,COc1ccc(C2CC(c3cccs3)=NN2C(=O)CSc2nncs2)cc1OC (stereo unspecified),-0.13%
9,COc1ccc(OCC(=O)Nc2ccc(N3CCC(C)CC3)cc2)cc1,-0.73%
10,Cc1ccc(S(=O)(=O)NNC(=O)Nc2cccc3ccccc23)cc1,8.69% (active)
11,CCOc1ccc(CN(Cc2ccco2)S(=O)(=O)c2ccc(-n3cnnn3)c(OC)c2)cc1,6.13%
12,NS(=O)(=O)c1cccc(NC(=O)COC(=O)/C=C/c2ccco2)c1,0.38%
13,COCCCNC(=S)NNC(=O)C(O)(c1ccccc1)c1ccccc1,1.35%
14,Cc1cc(C)n2nc(SCC(N)=O)nc2n1,-0.25%
15,Cc1cc2ccccc2n1CCC(=O)O,-0.54%
16,COc1cccc(NS(=O)(=O)c2ccc3[nH]cc(C(=O)NCCCOC(C)C)c(=O)c3c2)c1,9.49% (active)
17,Cc1ccc(OC(=O)c2ccccc2C(=O)OCC(F)(F)C(F)F)cc1,8.9% (active)
18,COc1ccc2c(c1)CCc1c(C(=O)Nc3c(C)n(C)n(-c4ccccc4)c3=O)noc1-2,3.23%
19,Cc1cc2ccccc2n1CCNC(=O)COc1ccc2ccccc2c1,11.6% (active)
20,O=C(c1cccs1)n1nc(NCc2ccccc2)nc1NCc1ccccc1,11.2% (active)
21,O=C(N/N=C\c1ccc(-c2ccc(Cl)c(Cl)c2)o1)C(=O)N1CCCC1,8.47% (active)
22,CCOC(=O)C1CCN(CCC(=O)Nc2cccc(C)c2)CC1,0.78%
23,CCCCn1ccnc1C(=O)c1cccc(S(=O)(=O)N2c3ccccc3CC2C)c1 (stereo unspecified),11.4% (active)
24,CC1CCN(C2=NC(=O)/C(=C/c3cn[nH]c3-c3ccccc3)S2)CC1,9.65% (active)

row,Compound,inhibition
1,O=C(COc1ccc(NC(=O)c2ccccc2[N+](=O)[O-])cc1)c1ccc(F)cc1,6.75%
2,COc1cccc(NC(=O)c2ccc3c(SCC(=O)O)c4c(nc3c2)CCCC4)c1,6.04%
3,Cc1ccc(COc2ccc(/C=N/NC(=O)CN3CCCCC3)cc2)cc1,0.5%
4,CN(c1ccccc1)c1ccc(/C=c2\s/c(=C(/C#N)C(=O)C(C)(C)C)n(Cc3ccco3)c2=O)cc1,22.5% (active)
5,CCOc1ccc(NC(=O)c2ccc(CSc3nnnn3C)cc2)cc1,2.05%
6,Cc1n[nH]c(=O)n1-c1ccc(C(C)C)cc1,0.86%
7,CCCC1NC(=S)NC(C)=C1C(C)=O (stereo unspecified),1.13%
8,Cn1c(=NC(=O)c2ccc3c(c2)OCCO3)sc2cc(S(C)(=O)=O)ccc21,3.99%
9,CCOC(=O)NN1C(=O)c2ccccc2NC1c1ccccc1O (stereo unspecified),-0.54%
10,C=CCO/N=C(\C)c1c(O)c(C)c(-c2ccccc2)n(-c2ccccc2)c1=O,14.2% (active)
11,CC(Sc1nnnn1C)C(=O)NC(=O)NC1CCCCC1 (stereo unspecified),0.61%
12,Cc1cccc(N2C(=O)CC(SC(N)=Nc3ccccc3)C2=O)c1 (stereo unspecified),5.62%
13,Cc1cccc(CC(=O)Nc2c3c(nn2-c2cccc(Cl)c2)CS(=O)C3)c1 (stereo unspecified),9.78% (active)
14,CCN1CCc2c(C#N)c(NCc3ccccc3)nc(NCCO)c2C1,1.86%
15,O=C(NCc1ccccc1)[C@H]1C[C@@H]1[C@H](NP(=O)(c1ccccc1)c1ccccc1)c1ccccc1,19% (active)
16,COc1cccc(NC(=S)NCc2ccccn2)c1,2.63%
17,CCCCN1C(=O)c2ccc(C(=O)Nc3ccc(S(=O)(=O)N(C)C)cc3)cc2C1=O,3.73%
18,O=C(CSc1ccc([N+](=O)[O-])cn1)Nc1ccc(N2CCOCC2)cc1,2.94%
19,COC(=O)c1ccc(C(=O)OC)c(NC(=S)N2CCN(c3cc(Cl)ccc3C)CC2)c1,3.51%
20,CN(C)CCOc1cccc(Br)c1,1.41%
21,CCN(CC)S(=O)(=O)c1ccc(N(C)Cc2cccc(OC)c2OC)nc1,2.24%
22,COCC(C)n1c(C)cc(C(=O)COc2ccc(C)nc2[N+](=O)[O-])c1C (stereo unspecified),1.49%
23,CC(NC(=S)NC1CCCCC1)C(c1ccccc1)N1CCOCC1 (stereo unspecified),0.28%
24,COc1ccc(C2C=C(c3ccc(Br)cc3)Nc3nc(NS(C)(=O)=O)nn32)cc1 (stereo unspecified),13.4% (active)

row,Compound,inhibition
1,CCCn1c(=O)c2c(C(F)(F)F)cc(-c3cccs3)nc2n(CCC)c1=O,2.68%
2,CC(C)Cc1nn2c(=O)cc(O)nc2s1,1.5%
3,CSCC(=O)N1CCCC(C(=O)c2cc(F)ccc2F)C1 (stereo unspecified),0.37%
4,COc1ccc(CCNC(=O)C(=O)NCc2ccccc2C)cc1OC,0.77%
5,COc1ccc(/C=C/C(=O)c2ccc(OC)cc2O)cc1,8.82% (active)
6,COc1ccc(/C=C2\CCCC3C2=NN(C(=O)c2scnc2C)C3c2ccc(OC)cc2)cc1 (stereo unspecified),8.89% (active)
7,Nc1ccc(-c2nnc(-c3ccc(-c4ccccc4)cc3)o2)cc1,6.59%
8,N#Cc1c(-c2ccc(F)cc2)nc(-c2ccccc2)[nH]c1=O,1.19%
9,CC1Cc2ccccc2N1S(=O)(=O)c1c(N)n(C)c(=O)n(C)c1=O (stereo unspecified),-1.31%
10,CCc1nnc(NC(=O)c2sc3nc(C)cc(COC)c3c2N)s1,1.25%
11,CCOc1ccc(/C=N/OCC(=O)NCc2cccs2)cc1,0.76%
12,CCOC(=O)/C(C#N)=C/c1ccc(N2CCCCC2)cc1,1.57%
13,COc1ccccc1NC(=O)/C=C/C(=O)O,2.02%
14,CN1C(=O)/C(=N/OC(=O)c2ccccc2Br)c2ccccc21,4.91%
15,O=C(O)CSc1nccc2ccccc12,0.52%
16,CSC1=N/C(=C\c2ccc3c(c2)OCO3)C(=O)S1,5.69%
17,Cc1cccc(Cn2c(SCCO)nc3c2c(=O)n(C)c(=O)n3C)c1,0.88%
18,Cn1c(=O)c2c(ncn2CCc2ccccc2)n(C)c1=O,0.37%
19,CCCSc1nc2c(c(=O)n(C)c(=O)n2C)n1Cc1ccc(C)cc1,8.43% (active)
20,COCCNC(=O)NC(=O)COC(=O)C1(c2ccc(Cl)cc2)CC1,0.14%
21,C=CCn1cc(-c2cccc(C(F)(F)F)c2)cc(C#N)c1=O,1.24%
22,COc1ccc(/C=C2/C(=O)OCc3cc(OC)c(OC)cc32)c(OC)c1,7.31%
23,O=C(CSc1nc(O)c(Cc2ccccc2)c(=O)[nH]1)Nc1nc2c(s1)CCCC2,2.38%
24,CC(=O)Oc1c(C(=O)c2nnc(C)o2)c(=O)n(Cc2ccccc2)c2ccccc12,1.56%
